From PubChem
Rows were chosen to be rich in hits. Some 8% of all compounds tested hit in one or more screens of this group.
SW480 rereplic: induces DNA re-replication in SW480 colon adenocarcinoma cells. 340,000 tested, 1.8% active. AID 624297. SW480 DNA re-replication, Hoechst DNA content imaging, 48 h. Potency, µM (titrated, usually from 46.1 µM), for inactives: at the highest dose re-replication activation, actives largely listed as activators; further: % of control where 0% means no effect; nearly all actives have a fitted effect of over 55% in size
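Per well, 250 cells were exposed to pinned compound for 48 hr. Nuclear DNA was visualised with Hoechst (40 min, 37 C) and total object intensity recorded by fluorescence scanning.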
MCF10A rerep: DNA re-replication induction in MCF 10a cells | MCF 10A DNA re-replication, Hoechst nuclear intensity, 48 h | 350,000 tested, 2.9% active | AID 624296 | Potency, µM (highest dose often 46.1 µM), inactives show at the top dose activity, positive = re-replication, usual class: activators; further: % of control where 0% means no effect; nearly all actives have a fitted effect of over 50% in size
KB-V1 MDR tox: KB-V1 MDR subline cytotoxicity. 400,000 tested, 3.4% active. Potency, µM (highest dose often 46.1 µM), most hits filed as cytotoxic. KB-V1 MDR cells viability, CellTiter-Glo, 72 h; further: on the % scale 0 is the no-effect control and ±100 the full control effect; nearly all actives have a fitted effect of over 60% in size
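Drug-selected KB-V1 cells, grown in DMEM lacking phenol red with 10% FBS, receive compound titrations; after three days at 37 degrees C, surviving cell ATP is quantified by CellTiter-Glo luminescence and responses normalized and curve-fitted.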
KB-3-1 tox: kills parental KB-3-1 adenocarcinoma cells | 400,000 tested, 1.4% active | Potency, µM (top dose mostly 46.1 µM), hits mostly cytotoxic | KB-3-1 viability, CellTiter-Glo ATP luminescence, 72 h; further: on the % scale 0 is the no-effect control and ±100 the full control effect; nearly all actives have a fitted effect of over 60% in size
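Luminescent ATP read-out (CellTiter-Glo) measures survival of drug-naive KB-3-1 cells after 72 h compound exposure at 37 °C. Titration series was screened from lowest to highest concentration, with DMSO vehicle plates as background controls.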
HT1080 IDH1KD tx: toxicity to HT-1080 IDH1 knockdown cells (counter line). HT-1080 IDH1 knockdown viability, ATP luminescence, 48 h. AID 686971. Potency, µM (highest dose often 46.1 µM), for inactives: at the highest dose activity, negative = toxicity, actives largely listed as cytotoxic. 360,000 tested, 2% active;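 further: 0% = DMSO wells and -100% = cell-free medium wells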
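Cytotoxicity counter-line: IDH1KD HT-1080, 48 h, CellTiter-Glo. Curves classed by r2, magnitude and activity.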
HT1080-NT tox: kills 2HG-producing HT-1080-NT fibrosarcoma cells; 360,000 tested, 1.6% active; AID 686970; HT-1080-NT fibrosarcoma viability, CellTiter-Glo ATP luminescence, 48 h; Potency, µM (series often up to 46.1 µM), for inactives: at the highest dose activity, negative = less viability, actives largely listed as cytotoxic;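 further: NT is the 2HG producing partner of a matched IDH1 knockdown line; 0% = DMSO-treated cells and -100% = media-only wells without cells; nearly all actives have a fitted effect of over 55% in size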
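HT-1080-NT fibrosarcoma cells (2HG-overproducing), 750 cells/well in RPMI with 5% FBS, dosed after 2 h and incubated 48 h at 37C. CellTiter-Glo luminescence normalized to DMSO and no-cell wells; concentration-response curves fitted and classed.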
Starred values were filed as active, the others as inactive; i = inactive; ? = inconclusive; · = no result shown; [ ] = remark or other dose. The call rests on the fitted dose curve; in most records, active means well fitted curve in the direction sought with a large enough effect; inconclusive means small, poorly fitted or top-dose-only effect, or another doubt; inactive means no such curve, though single readings can be large; an effect the other way counts as inactive or inconclusive. Potency means the concentration at half of the fitted maximal effect.

SMILES	SW480 rereplic	MCF10A rerep	KB-V1 MDR tox	KB-3-1 tox	HT1080 IDH1KD tx	HT1080-NT tox
CCOC(=O)N1CCN(S(=O)(=O)c2ccc(C(=O)N(CCN(C)C)c3nc4ccc(CC)cc4s3)cc2)CC1	-1%	6%	i	i	-7%	-6%
O=C(NCCCCNC(=O)C1CCCC1)C1CCCC1	-10%	-1%	i	i	-1%	3%
COc1ccc(-n2nc([N+](=O)[O-])c(=NCCc3ccc(OC)c(OC)c3)n2O)cc1	3%	3%	2.6µM*	i	-16%	-12%
CCCOc1ccc(C2C(C(=O)c3ccc(C)o3)=C(O)C(=O)N2Cc2ccco2)cc1 (stereo unspecified)	?	-2%	18µM*	i	-3%	-1%
CN(Cc1ccc(F)cc1)C(=O)c1cccc(S(=O)(=O)NCc2ccccc2)c1	-114%	0%	i	i	-2%	-5%
Cc1cc(NC2=CC(=O)C(=O)c3ccccc32)no1	?	13µM*	18µM*	?	?	?
Cn1c(=O)c2c(nc(NCc3ccc4c(c3)OCO4)n2C)n(C)c1=O	-20%	-3%	i	i	0%	10%
COc1ccc(-c2[nH]nc3nc(N4CCN(C(=O)c5ccoc5)CC4)cc(C(F)(F)F)c23)cc1	·	·	6.5µM*	?	?	?
C=CCn1c(=N)c(S(=O)(=O)c2ccc(C)c(C)c2)cc2c(=O)n3ccccc3nc21	?	23µM*	i	i	-1%	0%
CCCCCCN(CCCCCC)c1ccc(/C=C/c2ccnc3ccccc23)cc1	·	·	i	?	·	·
CCc1cc[n+](C2=C([O-])c3ccccc3C(=O)/C2=N\S(=O)(=O)c2cccs2)cc1	4.6µM*	?	i	i	18µM*	18µM*
C/C(=N\NC(=O)c1cc([N+](=O)[O-])cc([N+](=O)[O-])c1)c1ccco1	13%	-2%	i	i	8%	0%
CCc1cccc(N2C(=O)CSC23C(=O)N(Cc2ccccc2F)c2ccccc23)c1 (stereo unspecified)	·	·	15µM*	21µM*	·	·
CC(NC(=O)c1cccnc1)C(=O)N1CCCCC1 (stereo unspecified)	-1%	-2%	i	i	11%	5%
O=c1c([N+](=O)[O-])c(O)c2ccccc2n1Cc1ccccc1	-16%	6%	i	i	0%	-3%
CC1CCN(CCC(=O)Nc2ccc(Cl)cc2)CC1	-3%	1%	i	i	-13%	-25%
COc1ccc(C=C2NC(=O)NC2=O)cc1O	·	·	i	i	-6%	0%
O=C(CCl)N1CCCC1c1ccc2c(c1)OCCO2 (stereo unspecified)	?	19%	?	?	18µM*	23µM*
N#Cc1ccc(-c2csc(NNC(=O)c3ccc(Br)cc3)n2)cc1	5.2µM*	?	i	i	5.2µM*	8.2µM*
CCCn1c(SCC(=O)NCc2ccc(C)cc2)n[nH]c1=O	4%[1.84 µM]	3%	i	i	-6%	-2%
COCc1[nH]nc2c1C(c1ccc(OC)c(OC)c1)C(C#N)=C(N)O2 (stereo unspecified)	-6%	-4%	i	i	7%	6%
Cc1c(O)ccc2c(CN3CCN(C/C=C/c4ccccc4)CC3)cc(=O)oc12	22%	-2%	?	?	?	?
O=C1C2C3C=CC(CC3)C2C(=O)N1c1ccc(Cl)cc1 (stereo unspecified)	-11%	11%	i	i	-3%	1%
Cc1c(C(=O)N2CCN(C)CC2)oc2c1C(=O)CC(C)(C)C2	3%	-2%	i	i	-18%	3%[9.24 µM]
Cn1cc(C(=O)N/N=C/c2c(O)ccc3ccccc23)ccc1=O	-7%	26µM*	i	?	?	?
SMILES	SW480 rereplic	MCF10A rerep	KB-V1 MDR tox	KB-3-1 tox	HT1080 IDH1KD tx	HT1080-NT tox
S=C(NCC1CCCO1)Nc1ccc(Cl)c(Cl)c1 (stereo unspecified)	-30%	?	i	i	-11%	0%
CCn1c(C)c(CCC(=O)O)c(=O)n2nc(-c3ccccc3OC)cc12	1%	-1%	i	i	-1%	1%
COc1ccc(NC(=O)Nc2ccccc2F)cc1	-1%	0%	18µM*	?	-9%	?
COc1ccc(OC)c(CN2C(=O)c3ccccc3C2c2nnnn2-c2ccc3c(c2)OCCO3)c1 (stereo unspecified)	·	·	i	4.6µM*	?	?
CCOc1ccc(N2C(=O)Nc3ccccc3C2(O)C(=O)NCc2ccc(F)cc2)cc1 (stereo unspecified)	1%	0%	i	i	20%	0%
Cc1[nH]c2ccccc2c1/C=C/C(=O)c1ccccc1	18µM*	21µM*	?	?	?	-28%
CC(C)CNC(=O)c1cccc(NC(=O)c2ccc(Cl)c([N+](=O)[O-])c2)c1	7%	?	21µM*	i	0%	-3%
Cc1ccc(C(C)C)c(OCC(=O)Nn2c(C)nc3ccccc3c2=O)c1	1%	-6%	i	i	-5%	-3%
CCO[C@@H]1OC(C(=O)NCc2nc3ccccc3[nH]2)=C[C@H](c2ccc(C(F)(F)F)cc2)[C@H]1CCCO	?	21%	i	i	-15%	-12%
CCOc1ccc(NC(=O)CCC(=O)NNC(=O)Nc2cccc(Cl)c2)cc1	?	0.18µM*	?	i	1%	-4%
CSc1ccc(S(=O)(=O)NC2CCCCCC2)cc1	-4%	9.2µM*	?	i	6%	0%
O=C1c2ccccc2C(=O)c2c(NCc3cccnc3)cccc21	2%	12%	8.2µM*	i	16%	20%
N#Cc1cnn2c(C(F)(F)F)c3c(nc12)CCCC3	1%	14%	i	i	-1%	6%
COc1ccc([N+](=O)[O-])c(S(=O)(=O)c2ccc(Cl)cc2)n1	2.9µM*	3.7µM*	i	?	8.2µM*	23µM*
COc1cccc(CCn2c(N)cc(=O)[nH]c2=S)c1OC	·	·	·	·	28%	6%
Cc1ccc(-c2nnn(CC(=O)N(CC(=O)NC3CCCCC3)c3ccc(F)c(Cl)c3)n2)o1	0%[9.22 µM]	?	?	?	18µM*	?
CCCCOc1ccc(S(=O)(=O)N2CCN(c3ccccc3OCC)CC2)cc1	·	·	i	?	·	·
Cc1cc(/C=N/NC(N)=S)c(C)n1-c1ccc(Cl)cc1	?	8.2µM*	i	i	-20%	-21%
CCN(c1cccc(C)c1)S(=O)(=O)c1ccc(-c2cc(C)no2)s1	-6%	-6%	?	4.6µM*	?	?
